We go through 39 compounds from ChEMBL document CHEMBL1157539, “Thousands of chemical starting points for antimalarial lead identification” (Nature, 2010).

This assay deals with HepG2. The assay is described as follows: GSK_TCMDC: Percent inhibition of human HepG2 cell line. Test compounds present at 10uM. Type of assay: functional.
On to `CCCC(CC)n1ccc2c3c(N)nc(N)nc3ccc21.CS(=O)(=O)O` (centres undefined), for which the Inhibition turned out to be 67%.
The same measure for `COc1ccc(NC(=O)[C@H](Cc2ccccc2)Nc2cc(C)nc(NCc3ccccc3C)n2)cc1.O=C(O)C(F)(F)F`: 16%; for `Cc1ccc(C(c2nnnn2C2CCCC2)N(Cc2ccco2)Cc2ccccc2Cl)cc1` (centres undefined): 8%; for `CCOc1ccc(-c2nonc2NC(=O)c2ccc(Cl)cc2)cc1OCC`: 28%.
The same measure for `CCOc1ccccc1C1CCN(CCCCNC(=O)c2ccc(NC(=O)c3ccc(Cl)cc3)cc2)CC1`: 13%; for `Cc1cc(N[C@@H](CC(C)C)C(=O)NCCOc2ccccc2)nc(Nc2ccccc2)n1.O=C(O)C(F)(F)F`: 9%; for `CCC(COCc1ccc(Cl)cc1)N(C)CCN(C)C(CC)COCc1ccc(Cl)cc1.Cl` (centres undefined): 89%.
The figure for `Cc1cccc2nc(-c3cccc(-c4ccc(NC(=O)c5cccnc5)cc4)c3)[nH]c12` is 64%; for `COc1c(O)cc2oc(-c3ccc(O)cc3)cc(=O)c2c1O` [HISPIDULIN] it is 6%.
Turning to `Cc1ccc(F)cc1S(=O)(=O)N1CCCCC(c2ccc(C(F)(F)F)cc2)=N1`, the Inhibition was 8%.
The same measure for `COc1ccc(Nc2nc(=Nc3ccccc3)nc(NN=Cc3cc(Cl)ccc3O)[nH]2)cc1`: 55%.
The figure for `CC(C)CCN1CCC(Oc2ccc(NC(=O)c3ccco3)cc2Cl)CC1.O=C(O)C(F)(F)F` is 1%.
The same measure for `COc1ccccc1NC(=O)c1cc(C(=O)c2cc(Cl)ccc2O)cn(-c2ccccc2OC)c1=O`: 9%; for `CC(CNC1CCN(CCn2c(=O)ccc3ccc(F)cc32)CC1)c1ccccc1` (centres undefined): 0%.
On to `OCCc1ccc(Nc2nccc(-c3nnc4ccccn34)n2)cc1`, for which the Inhibition was determined as 63%.
The compound `COc1ccc(-c2nc3c(N)nc(N)nc3nc2C(C)C)cc1` showed an Inhibition of 71%.
The same measure for `O=C1Nc2cccc3c2C1(CCCCN1CCC(c2cc4ccncc4[nH]2)CC1)CCC3` (centres undefined): 0%; for `COc1cccc(C(=O)C2CC2CN(C)CCC(O)c2ccc(Cl)c(Cl)c2)c1` (centres undefined): 17%; for `NS(=O)(=O)c1cccc(Nc2nc(N[C@@H]3CCNC3)nc3cc[nH]c(=O)c23)c1.O=C(O)C(F)(F)F`: 7%.
The figure for `Cc1ccc(O)c(CN2CCCC(COC(c3ccc(F)cc3)c3ccc(F)cc3)C2)c1` (centres undefined) is 19%; for `Cc1cccc2nc(-c3cccc(-c4cccc(NC(=O)c5cnn6cccnc56)c4)c3)[nH]c12` it is 14%.
The same measure for `CCn1c(Sc2ccc(C#N)c([N+](=O)[O-])c2)nnc1-c1ccc(OC)cc1`: 0%; for `Cc1ccc(NC(=O)Nc2cccc(Cl)c2)cc1-c1ccc(C(=O)Nc2ccncc2)cc1`: 67%.
`Cc1ccc(Nc2nccc(N(C)c3ccc4c(c3)nc(NC(=O)Cc3ccc(Cl)c(Cl)c3)n4C)n2)cc1S(N)(=O)=O.O=C(O)C(F)(F)F` yielded an Inhibition of 71%.
The same measure for `Cn1ccc2c3c(N)nc(N)nc3ccc21`: 59%; for `Cc1cccc2nc(-c3cccc(-c4cccc(NC(=O)c5cccnc5)c4)c3)[nH]c12`: 28%.
In turn, `COc1ccc(C[C@H](N)C(=O)N[C@H]2[C@@H](O)[C@H](n3cnc4c(N(C)C)ncnc43)O[C@@H]2CO)cc1.Cl` registered an Inhibition of 98%.
The figure for `O=C(O)c1cc(OCC(O)COc2ccc(O)c(C(=O)O)c2)ccc1O` is 9%; for `CCn1ccc2c(N3CCCCS3(=O)=O)cc(C(=O)N[C@@H](Cc3ccccc3)[C@H](O)CNC3CCCCC3)cc21` it is 1%; for `Cn1c(NC(=O)c2ccc(CNC(=O)c3ccc(O)c(-c4ccc(Cl)c(Cl)c4)c3)cc2)nc2ccccc21` it is 20%.
The same measure for `O=C(NCc1ccc2c(c1)OCO2)c1nn(CCN2CCC(N3CCCC3)CC2)cc1-c1ccc(Cl)c(Cl)c1`: 21%; for `O=C(NC1CC1)c1cnc(N2CCN(Cc3ccc(Cl)cc3)CC2)c(Cl)c1.O=C(O)C(F)(F)F`: 39%.
The figure for `CCOC(=O)NC1=NC(=N)N(OCc2ccc(Cl)c(Cl)c2)C(C)(C)N1` is 66%; for `CC1CCN(C(=O)[C@H](Cc2c[nH]c3ccccc23)NS(=O)(=O)c2ccc(Cl)cc2)CC1` it is 0%.
As to `O=C(O)C1Cc2c([nH]c3ccccc23)C(c2ccc(Cl)cc2Cl)N1` (centres undefined), the Inhibition is on record as 7%.
The figure for `N#Cc1cnc2cc(-c3cnc(CNCCN4CCOCC4)s3)ccc2c1Nc1ccc(Oc2ccccc2)cc1` is 30%; for `CC[C@H](NC(=O)c1c(N)c(-c2sccc2Cl)nc2ccccc12)c1ccccc1` it is 0%; for `O=C(CC1SC(N2N=C(c3cccs3)CC2c2ccccc2)=NC1=O)Nc1ccccc1F` (centres undefined) it is 9%.
The figure for `CN1CCCC1CCNc1ncc2c(-c3ccc(NC(=O)Nc4cc(C(F)(F)F)ccc4F)cc3)nn(C)c2n1.O=C(O)C(F)(F)F` (centres undefined) is 74%.
